Hit rate of the full screen: of about 96,000 compounds, about 20,000 (21%) were called active. The list is a sample of the results. A number with no mark means an inactive call.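 Rule for the calls: active = CYP2C19 inhibition above a set limit at 5 µM in the primary screen (cut at about 50% in these data); inactive = the rest.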

Chain of Cytochrome P450 2C19 (Homo sapiens) (P33261 whole entry, looked up): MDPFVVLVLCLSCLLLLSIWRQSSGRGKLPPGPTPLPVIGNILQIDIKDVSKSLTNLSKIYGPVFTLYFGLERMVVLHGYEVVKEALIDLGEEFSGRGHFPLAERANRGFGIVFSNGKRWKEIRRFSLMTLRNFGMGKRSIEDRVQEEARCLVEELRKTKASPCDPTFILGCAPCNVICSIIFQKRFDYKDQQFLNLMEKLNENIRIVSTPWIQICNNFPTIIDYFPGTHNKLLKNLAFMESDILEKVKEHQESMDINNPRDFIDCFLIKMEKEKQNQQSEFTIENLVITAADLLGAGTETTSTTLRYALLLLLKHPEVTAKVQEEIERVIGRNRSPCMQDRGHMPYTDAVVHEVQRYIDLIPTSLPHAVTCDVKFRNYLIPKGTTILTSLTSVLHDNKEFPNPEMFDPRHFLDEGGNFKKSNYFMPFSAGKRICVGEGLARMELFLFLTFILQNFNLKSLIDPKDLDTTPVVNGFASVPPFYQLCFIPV

This assay has as its target Cytochrome P450 2C19 (Homo sapiens) (UniProt P33261). Nature of the assay: blockers of cytochrome P450 2C19 activity – biochemical, luminescence, ADME assay, primary screen (AID 778).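 Note: plate controls were negative control wells for no effect and 2.5 mM tranylcypromine positive control for full effect.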 The following applies: CYP2C19 Supersomes, luciferin-H EGE luminescence, 30 min; at 5 µM; active compounds read high.
For `CCOC(=O)c1ccc(N2C(=O)CC(N3CC(C)OC(C)C3)C2=O)cc1` (stereo unspecified), the inhibition (in general, the drop in the measured response relative to a control, in per cent) was 6.8%. The value for `CC(=O)c1sc(NC(=O)c2cccc3ccccc23)nc1C` was -21.9%. Then `COC(=O)c1ccc(Oc2nc(Nc3ccc(F)cc3)nc(N3CCCC3)n2)cc1`, with 32.3%; and `Cc1nnc(SCC(=O)N(C(C)C)C(C)C)nc1C`, with 22.9%; and `Cc1cccc(OCCCC(=O)Nc2ccc(S(=O)(=O)N3CCCC3)cc2)c1`, with 50.1% (active). Turning to `CCNC(=O)N1CCNC(=O)C1CC(=O)Nc1ccc(C(=O)OCC)cc1` (stereo unspecified), the inhibition was 3.6%. The value for `Cc1ccc2cccc(O)c2[n+]1[O-]` was 1.9%; that for `CC(C)CCNC(=O)C1CCCN(S(=O)(=O)c2ccc(F)cc2)C1` (stereo unspecified) was 7.6%; that for `O=C1N=C(N2CCCC2)S/C1=C\c1cccc(Br)c1` was 58.2% (active).

With `CCOC(=O)C1=C(CN2CCc3ccccc32)NC(=O)NC1c1ccc(Cl)cc1` (stereo unspecified), the inhibition was 26.5%. In the case of `COCCn1c(=S)[nH]c2cc(C(=O)NCCc3ccc(OC)c(OC)c3)ccc2c1=O`, the inhibition is 17.7%. As to `CN(C)c1ccc(CNC23CN4CN(CN(C4)C2)C3)cc1`, the inhibition was 0.2%. `CCOC(=O)N1CCC(NC(=O)CN2C(=O)COc3ccc(C(C)(C)C)cc32)CC1`: the inhibition is 10.8%. The value for `Cc1ccc(SCC2=NNC(=O)C2)cc1` was 7.6%; that for `Cc1cccc(C(=O)N2CCCN(C(=O)c3cccc(C)c3)CC2)c1` was 90.5% (active); that for `CCCCSc1nc2c(c(=O)n1CC)SC(C)C2` (stereo unspecified) was 42%. The value for `CC(C)Nc1nc(N(c2ccccc2)c2ccccc2)nc(-n2ccnc2)n1` was 39.2%; that for `CCCC(=O)Nc1ccccc1N1CCN(C(=O)c2ccccc2)CC1` was 33%. Then `COCCNS(=O)(=O)c1cc(Br)ccc1OC`, with 66.9% (active). As for `CCCn1c(SCC(=O)c2ccc3c(c2)OCCO3)nnc1C(C)C`, the inhibition was 16.5%. The value for `CN(C)S(=O)(=O)c1ccc(NC(=O)COC(=O)c2n[nH]c3ccccc23)cc1` was -17.2%; that for `O=S(=O)(c1cccc(-c2nnc(SC(F)F)n2-c2ccccc2)c1)N1CCCCC1` was 41.6%; that for `CC1=C(C(=O)OCc2ccccc2)C(c2ccco2)n2ncnc2N1` (stereo unspecified) was 90.2% (active). Then `Cc1sc(NC(=O)C2C3CCC(O3)C2C(=O)O)c(C(=O)OC(C)C)c1-c1ccc(Cl)cc1` (stereo unspecified), with 19.7%; and `CCOC(=O)N1CCC(N(CCOC)C(=O)Nc2ccc(C)c(C)c2)CC1`, with 8.4%.

For the molecule `O=c1cc(CN2CCN(c3cccc(Cl)c3)CC2)c2cc3c(cc2o1)CCCC3`, the inhibition is 12.6%. As to `CC1CCCCC1NC(=O)C1CCCN1S(=O)(=O)c1cccc2nsnc12` (stereo unspecified), the inhibition was 69.3% (active).

With `O=c1cc(O)nc(SCc2ccccc2Cl)[nH]1`, the inhibition was 1.2%. Then `COc1ccc(C(=O)NN(C)c2nc(-c3ccccc3)cc(C)c2S(C)(=O)=O)cc1`, with 10.6%; and `Oc1ccc(-c2csc(Nc3cccnc3)n2)cc1`, with 78.4% (active).

Consider `Cc1ccc(C2(c3ccc(C)cc3)NC(=O)N(Cc3c(C)noc3C)C2=O)cc1`, for which the inhibition is 14.6%. Then `COCCOC(=O)c1sc(=S)n(CCOC)c1N`, with 47.6%; and `c1ccc2c(CNn3cnnc3)cccc2c1`, with 26.1%; and `COc1cc(Cl)c(C)cc1NC(=O)CSc1nnc(-c2cccnc2)n1Cc1ccco1`, with 60.5% (active). Then `CC(C)C(C(=O)NC1CCCCC1)N(CC1CCCO1)C(=O)CNS(=O)(=O)c1ccc(F)cc1` (stereo unspecified), with -10.8%. Turning to `Cc1nn(-c2ncc(C(F)(F)F)cc2Cl)c(=O)n1-c1ccccc1`, the inhibition was 23.9%.

For the molecule `O=C(Cn1cnc2c(cnn2-c2ccccc2)c1=O)NCc1ccccc1`, the inhibition was -10.8%. As to `CS(=O)(=O)c1sc2nc(-c3ccccc3)cc(-c3ccccc3)c2c1N`, the inhibition is -2.6%. For the molecule `CCOc1nc(-c2ccc(OC)cc2)ccc1-c1noc(-c2cc(OC)c(OC)c(OC)c2)n1`, the inhibition was 8%. The value for `Cc1cc(C)c2c3c(sc2n1)C(c1ccccc1)C(C#N)=C(N)O3` (stereo unspecified) was -7.9%; that for `c1cc(-c2nn[nH]n2)ccc1CN1CCCCC1` was -11.4%. Then `Cc1nn(Cc2ccccc2)c(Cl)c1C(=O)OC1CCOC1=O` (stereo unspecified), with 63.5% (active); and `CCCC(C(=O)n1nc(C)cc1C)C(NS(=O)(=O)c1ccc(C)cc1)c1ccccc1` (stereo unspecified), with 43.5%; and `CCOc1c2ccc(C(=O)NCc3ccc(OC(F)(F)F)cc3)cc2nn1C`, with 13.9%.

As to `C[N+](C)(C)CCNC(=O)c1c(O)c2c([nH]c1=O)CCCC2`, the inhibition is 7.7%. Regarding `CC1(C)Cc2c(sc3nc4n(c(=N)c23)CCCCC4)CO1`, the inhibition is -6.4%. Then `CC(=O)c1c(C)n([O-])c2ccccc2[n+]1=O`, with -0.9%.

In the case of `CC(CN1CCCCC1)OC(=O)c1ccccc1Cl` (stereo unspecified), the inhibition was 38.8%. Then `c1ccc2[nH]c(-c3nc4ccccc4[nH]3)nc2c1`, with 53.1% (active); and `Cc1ccc(NC(=O)c2nc[nH]c2C(=O)N2CCCCC2)c(C(=O)c2ccccc2)c1`, with 20.4%.

`O=C(NCCCn1ccnc1)Nc1ccc(Cl)cc1Cl`: the inhibition is 97.4% (active). Then `CCOC(=O)N1CCN(C(=O)CN(C2CCCCC2)S(C)(=O)=O)CC1`, with -5.6%; and `Cc1ccc(C(C)C)c(OCc2nnc(SCC(=O)Nc3nccs3)n2C)c1`, with 17%. Then `Cc1cc(C(=O)OC(C)C(=O)Nc2cccc(S(=O)(=O)N3CCOCC3)c2)c(C)o1` (stereo unspecified), with 96.4% (active). The value for `CCOC(=O)C1CCN(C(=O)Cc2c(C(=O)O)[nH]c3ccccc23)CC1` was 2.6%; that for `CCOc1ccc(NC(=O)CC2NCCNC2=O)cc1` (stereo unspecified) was 1.1%.

`C/C(=N\NC(=O)Cc1ccc(Cl)cc1)c1ccccn1`: the inhibition was 39.5%. Take `COc1ccc(CNC(=O)c2c(C)cc(=O)oc2C)cc1OC`: the inhibition is 5.4%.

In the case of `CCn1c(COc2cccc(OC)c2)nnc1SCC(=O)N1CCOCC1`, the inhibition is 9.6%. Then `CCOC(=O)CSc1nc2c(sc(=S)n2CCc2ccccc2)c(=O)n1Cc1ccco1`, with 20.9%; and `CC1CCc2c(c3ccccc3[nH]c2=O)O1` (stereo unspecified), with 25.5%.

These data come from PubChem BioAssay AID778 (Sanford-Burnham Center for Chemical Genomics, 2007).
